Compounds with a hit are over-represented: about 1.4% of the library has one in this group of screens.
EPAC1 antagonist: antagonists of human EPAC1; AID 720709; hit rate 0.14% among 360,000; EPAC1 GEF assay, Rap1b-BODIPY-GDP exchange fluorescence; O95398; Potency, µM (doses to about 115 µM), hits mostly inhibitors; also: nearly all actives have a fitted effect of over 50% in size
EPAC1 ag: activates human EPAC1 exchange factor; EPAC1 agonist qHTS, biochemical assay; response scale: 100% = response to 6.5 mM cAMP; Potency, µM (highest dose often 154 µM), actives largely listed as activators; hit rate 0.073% among 360,000; AID 720707; also: nearly all actives have a fitted effect of over 60% in size
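Fluorescent GDP-exchange assay: 100 nM EPAC1 with 250 nM Rap1B preloaded with BODIPY-GDP and 50 uM GDP; compounds tested as concentration series, 5 min at room temperature, then read every 5 min for 30 min (ex 480/em 540 nm); normalized to 6.5 mM cAMP.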
USP1 inh: blocks the human USP1/UAF1 deubiquitinase complex; Potency, µM (doses to about 57.1 µM), usual class: inhibitors; hit rate 0.23% among 390,000; recombinant USP1/UAF1, Ub-Rhodamine cleavage fluorescence; AID 743255; O94782; also: nearly all actives have a fitted effect of over 60% in size
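USP1/UAF1 complex at 1 nM was preincubated with compound for 15 min at room temperature, then Ub-Rho substrate (150nM final) was added. Fluorescence (480/540 nm) was read kinetically, 6 reads every 60 seconds.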
BRCA1 expr act: BRCA1 expression activation; MCF7-BRCA1-FFLuc reporter, luminescence, 48 h; response scale: scaled: vehicle 0%, 10 µM genistein 100%; Potency, µM (series often up to 46.1 µM), most hits filed as activators; hit rate 1.1% among 380,000; AID 624202; also: nearly all actives have a fitted effect of over 80% in size
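Using MCF7 cells harboring a BRCA1 firefly luciferase reporter, plated 2 h before compound pinning, the screen measured luminescence after 48 h incubation. Responses were normalized to DMSO and 10 microM genistein, then fitted for concentration-effect.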
EPAC2 antag: blocks human EPAC2 exchange factor; Q8WZA2; EPAC2 GEF exchange of Rap1B-BODIPY-GDP, fluorescence; Potency, µM (top dose mostly 114 µM), actives largely listed as inhibitors; hit rate 0.18% among 360,000; also: nearly all actives have a fitted effect of over 45% in size
EPAC2 agonist: agonists of human EPAC2 (RAPGEF4). EPAC2 activation, biochemical qHTS; response scale: 100% = 6.5 mM cAMP response. Potency, µM (highest dose often 154 µM), actives largely listed as activators. hit rate 0.079% among 360,000. AID 720711; also: nearly all actives have a fitted effect of over 50% in size
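Guanine nucleotide exchange by EPAC2 is measured as reduced fluorescence of BODIPY-GDP once it is released from 250 nM Rap1B. Plates are read kinetically for 30 min at room temperature; results are scaled to 6.5 mM cAMP.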
Of the large screens only hits and unclear results are named; the others gave an inactive call. Calls follow the shape of the dose curve; as a rule, active = well fitted curve in the direction sought with a large enough effect; inconclusive = small, poorly fitted or top-dose-only effect, or another doubt; inactive = no such curve, though single readings can be large; an effect the other way counts as inactive or inconclusive.

CC1(C)CC(=O)c2cc(C(=O)Nc3cccc4ccccc34)c(=O)[nH]c2C1	none (no result: EPAC1 antagonist, EPAC1 ag, USP1 inh, EPAC2 antag, EPAC2 agonist)
Cc1ccc(/C(N)=N/OC(=O)/C=C/c2ccccc2)cc1	none
O=[N+]([O-])c1ccc2oc(-c3ccccc3)nc2c1	BRCA1 expr act 3.2µM
COc1ccc(C2CC(=O)N3CN(C4CCCCC4)CSC3=C2C#N)c(OC)c1 (stereo not given)	USP1 inh 2.2µM (no result: EPAC1 antagonist, EPAC1 ag, BRCA1 expr act, EPAC2 antag, EPAC2 agonist)
O=S(=O)(Nc1nc(-c2sccc2Cl)cs1)c1cc(Cl)ccc1Cl	EPAC1 antagonist 79.4µM, USP1 inh inconclusive, EPAC2 antag 50.1µM
COc1ccc2c(Sc3ccc(C)cc3)c(C(=O)NCC(C)c3ccccc3)[nH]c2c1 (stereo not given)	none (no result: EPAC1 antagonist, EPAC1 ag, BRCA1 expr act, EPAC2 antag, EPAC2 agonist)
CN(Cc1cc(-c2ccccc2)on1)C(=O)c1cc(COc2c(F)cccc2F)on1	BRCA1 expr act 11.2µM
Cc1ccc(S(=O)(=O)N2CCCCC2)cc1C(=O)NCCC1=CCCCC1	EPAC1 ag 112µM
CC(=O)/C=C1\OCc2ccccc21	none (no result: USP1 inh, BRCA1 expr act)
Cc1ccc2c(c1)CCCN2C(=O)c1cnn2c1NC(=C1CC1)C=C2C(F)F	none (no result: EPAC1 antagonist, EPAC1 ag, USP1 inh, EPAC2 antag, EPAC2 agonist)
O=C1NC(=S)S/C1=C\c1cc(Cl)ccc1Cl	EPAC1 antagonist inconclusive, EPAC2 antag 56µM
CN(CC(=O)Nc1cccc(F)c1)C(=O)CCCNC(=O)c1ccc(Cl)cc1	BRCA1 expr act 11µM
C/C(=C\C(=O)c1ccc(Br)cc1)Nc1ccc(Cl)cc1	BRCA1 expr act 2.8µM
C[C@H](NC(=O)[C@@H]1Cc2ccccc2CN1)C(=O)Nc1ccc2c(c1)OCCO2	none
O=C(CCCOc1ccccc1)Nc1nc2ccccc2[nH]1	BRCA1 expr act 6.3µM
Cc1cc(C)nc(NC(=O)/C=C/c2ccccc2Cl)n1	none
CNC(=O)CSc1nnc(-c2ccco2)n1-c1cccc(OC)c1	none
Cc1ccc2oc(Nc3nc(-c4ccccc4)cc(=O)[nH]3)nc2c1	EPAC1 antagonist inconclusive, BRCA1 expr act 3.5µM
COC(=O)c1ccc(COc2ccccc2/C=C(\C#N)C(=O)Nc2c(C)cccc2C)cc1	none
Cc1cc(C)n(-c2ccc(C(=O)NC3=NCCS3)cc2)n1	BRCA1 expr act 11µM
CC(C)(C)CC(=O)Nc1ccc(Nc2ccccc2)cc1	BRCA1 expr act 6.3µM
CC1(C(=O)Nc2ccc3c(c2)OCCO3)CN(S(C)(=O)=O)CC(=O)N1Cc1ccco1 (stereo not given)	none (no result: USP1 inh, BRCA1 expr act)
COc1nc(C)cc(C)c1S(=O)(=O)c1ccccc1C	EPAC2 antag 13µM
O=C(NC1=NCCS1)c1ccc(Br)s1	BRCA1 expr act 3.2µM
Cc1ccc(CN2COc3c(Cl)cc4c(-c5ccccc5)cc(=O)oc4c3C2)cc1	none (no result: EPAC1 antagonist, EPAC1 ag, BRCA1 expr act, EPAC2 antag, EPAC2 agonist)
CN(CC(=O)Nc1cccc(F)c1)C(=O)CCNC(=O)c1ccc(Br)cc1	none
CCCOc1ccc(-c2nnc(N)s2)cc1	BRCA1 expr act 4.5µM
O=C1c2ccccc2C(=O)N1CCCc1nc(-c2ccncc2)no1	none
CN1CCN(C(=O)/C=C\c2ccc(Cl)cc2)CC1	none
Cc1cc(C)cc(OCC(=O)OCC(=O)NC2CC2)c1	none
CC1(C(=O)NCCCN2CCCC2=O)CCN1CCc1ccccc1 (stereo not given)	none (no result: USP1 inh)
CC(NC(=O)Nc1ccc(O)cc1)(C(F)(F)F)C(F)(F)F	EPAC1 antagonist 79µM, USP1 inh inconclusive, EPAC2 antag inconclusive
Nc1nc2ncccc2cc1C(=O)NCCc1cccs1	none (no result: USP1 inh)
CCC(CO)Nc1ccn2nc(-c3cc(OC)c(OC)c(OC)c3)cc2n1 (stereo not given)	none (no result: USP1 inh)
O=C(NCCSc1ccccc1)c1cncc(Br)c1	BRCA1 expr act 7.9µM
COc1ccccc1-c1nnc(NC(=O)CSc2nncn2C)s1	BRCA1 expr act 10µM
COc1cccc(-c2nc(S(=O)(=O)c3ccc(Cl)cc3)c(NCc3ccccc3)o2)c1	none (no result: EPAC1 antagonist, EPAC1 ag, BRCA1 expr act, EPAC2 antag, EPAC2 agonist)
